Compounds with a hit are over-represented: about 19% of the library has one in this group of screens.
HT1080-NT tox: qHTS for induction of synthetic lethality in tumor cells producing 2HG: qHTS for the HT-1080-NT fibrosarcoma cell line; HT-1080-NT fibrosarcoma viability, CellTiter-Glo ATP luminescence, 48 h; Potency, µM (top dose mostly 46.1 µM), for inactives: at the highest dose activity, negative = less viability, hits mostly cytotoxic; actives 1.6% (n = 360,000); AID 686970, 2013;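 note: NT is the 2HG producing partner of a matched IDH1 knockdown line; potency is the fitted concentration of half-maximal effect; 0% = DMSO-treated cells and -100% = media-only wells without cells; nearly all actives have a fitted effect of over 55% in size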
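Read-out is CellTiter-Glo luminescence after 10 minutes at room temperature, following 48 hours' compound treatment of HT-1080-NT cells (750 cells/well, RPMI, 5% FBS, 37 degrees C).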
HT1080 IDH1KD tx: qHTS for induction of synthetic lethality in tumor cells producing 2HG: qHTS for the HT-1080-IDH1KD cell line | HT-1080 IDH1 knockdown viability, ATP luminescence, 48 h | Potency, µM (top dose mostly 46.1 µM), for inactives: top-dose activity, negative = toxicity, usual class: cytotoxic | actives 2% (n = 360,000);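 note: potency is the fitted concentration of half-maximal effect; 0% = DMSO wells and -100% = cell-free medium wells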
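Viability of IDH1-knockdown HT-1080 fibrosarcoma cells was assessed by CellTiter-Glo after 48 h at 37 °C with titrated compound; concentration-effect curves were classified by fit quality and response size.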
DT40 TDP1 no CPT: qHTS for Inhibitors of human tyrosyl-DNA phosphodiesterase 1 (TDP1): qHTS in cells in absence of CPT; Potency, µM (series often up to 46.2 µM), inactives show at the highest dose activity change, negative = growth inhibition, usual class: inhibitors; actives 15% (n = 420,000); AID 686978, 2013; DT40 Tdp1-/- hTDP1 cells, no CPT, ATP luminescence, 48 h; note: potency is the fitted concentration of half-maximal effect; nearly all actives have a fitted effect of over 55% in size
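No-CPT arm: Tdp1-/-;hTDP1 DT40 cells (400/well) plus compounds, incubated ≥48 hr at 37 °C. Readout CellTiter-Glo luminescence.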
IL-1B inflam inh: qHTS for Inhibitors of Inflammasome Signaling: IL-1-beta AlphaLISA Primary Screen. THP-1 LPS/ATP IL-1B secretion, AlphaLISA, 16 h; active compounds read low. activity change, % at 57.5 µM. actives 4.7% (n = 360,000); in the data active = activity change below about -50%; inconclusive = mostly about -30% to -49%
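THP-1 cells pretreated 1 hr with compounds (up to 57.5 uM final), then stimulated with LPS (250 ng/mL final) plus ATP (1.25 mM final); secreted IL-1B measured by AlphaLISA after 16 hr, decreased signal indicating inhibition.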
TDP1 cell CPT: qHTS for Inhibitors of human tyrosyl-DNA phosphodiesterase 1 (TDP1): qHTS in cells in presence of CPT; actives 12% (n = 420,000); chicken DT40 Tdp1-/-;hTDP1 cells + 20 nM CPT, ATP luminescence, 48 h; Potency, µM (top dose mostly 46.2 µM), without a hit: top-dose activity change, negative = growth inhibition, most hits filed as inhibitors; note: potency is the fitted concentration of half-maximal effect; nearly all actives have a fitted effect of over 55% in size
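Chicken DT40 Tdp1-/- cells complemented with human TDP1, 400 cells/well, exposed to compounds plus 20 nM camptothecin for at least 48 h at 37 C; viability read as ATP content by CellTiter-Glo luminescence.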
* = called active by the depositor; ? = inconclusive; . = no result given. Unless noted, calls come from the whole dose curve; as a rule, active = well fitted curve in the direction sought with a large enough effect; inconclusive = small, poorly fitted or top-dose-only effect, or another doubt; inactive = no such curve, though single readings can be large; an effect the other way counts as inactive or inconclusive. Unless noted, % is set by controls: 0 for no effect and ±100 for the full control effect.

SMILES	HT1080-NT tox	HT1080 IDH1KD tx	DT40 TDP1 no CPT	IL-1B inflam inh	TDP1 cell CPT
COc1ccc(N2C(=O)N3[C@H](c4ccc(Br)cc4)[C@@H]4C(=O)N(C(C)(C)C)C(=O)[C@@H]4[C@]3(Cc3ccccc3)C2=O)cc1	-4%	6%	-12%	-20	-8%
CCCCN(C(=O)c1cc2ccccc2o1)c1c(N)n(CCC)c(=O)[nH]c1=O	25%	19%	-2%	-2	-1%
COc1ccc(-c2ccc(C(=O)Nc3ccc(C(C)C)cc3)c3occc23)c(C)c1	-1%	-20%	16µM*	25	?
CCC(NC(=O)Nc1cc(C)on1)(C(F)(F)F)C(F)(F)F	12%	17%	-23%	27	-24%
CC[C@]1(C(=O)OC)[C@H]2C(=O)N(C)C(=O)[C@H]2[C@H]2CN=C(SCC3CC3)N21	4%	11%	6%	43	4%
CCOc1ccc(CCNC(=O)c2sc3ncccc3c2-n2c(C)ccc2C)cc1	.	.	15µM*	.	13µM*
CC(C)CCN1C(=O)c2ccc(C(=O)OCn3nnc4ccccc4c3=O)cc2C1=O	0%	-6%	-23%	-12	-7%
Cc1ccc(O)c(-c2cc(C(=O)Nc3cccnc3)[nH]n2)c1	0%	-17%	-27%	?	-24%
Cc1ccccc1Cn1cccc1/C=C1/C(=N)N2C=CSC2=NC1=O	?	?	29µM*	13	18µM*
Cc1ccc(NC(=O)CSc2ncc3ccccn23)cc1C	8%	5%	?	-11	?
Nc1ncc(Br)cc1S(=O)(=O)Nc1cc(C(F)(F)F)cc(C(F)(F)F)c1	18µM*	3.7µM*	18µM*	-5	?
COc1ccc(OC)c(CCNC(=O)c2ccc3c(c2)N(Cc2ccc(F)cc2)CCS3)c1	-8%	-24%	?	0	21µM*
Cc1ccc(NS(=O)(=O)c2c(C)nc3sccn3c2=O)cc1C	-10%	-6%	?	17	?
COc1ccc2c(C)c(CCC(=O)NCc3ccccc3OC)c(=O)oc2c1	.	.	-23%	.	-23%
CC1=Nc2cc(C(=O)N3CCCC3)ccc2Sc2ccc(C)cc21	4%	-1%	?	2	4%
COc1ccccc1N(CC(=O)N1CCCC1)S(=O)(=O)c1cc([N+](=O)[O-])ccc1Cl	2%	5%	?	-26	16µM*
COC(=O)c1ccc(/C=C2/SC(=S)N(CCC(=O)N3CCOCC3)C2=O)cc1	1%	6%	18µM*	-11	16µM*
O=[N+]([O-])c1ccc2c(c1)N([O-])C1(CCCCC1)[N+]2=O	-22%	-3%	?	.	26µM*
COc1ccccc1NC(=O)c1ccc(NC(=O)COC(=O)CCC2CCCC2)cc1	3%	3%	17%	0	2%
CN(Cc1ccc(Cl)cc1Cl)C(=O)c1cccc(S(=O)(=O)N2CCN(c3ccccc3)CC2)c1	-2%	-15%	16µM*	?	26µM*
O=C(CN1CCN(c2ccc(O)cc2)CC1)Nc1cc(S(=O)(=O)N2CCCC2)ccc1Cl	-2%	-6%	18µM*	-14	?
COc1ccc(-n2c(=O)c3ccc(C(=O)NCc4ccc(C)cc4)cc3n(Cc3ccc(Cl)cc3)c2=O)cc1	.	.	-9%	.	-6%
Cc1ccc2nsnc2c1NC(=O)Cc1ccc(Cl)cc1	8%	8%	?	8	-3%
CCn1c(SCC(=O)Nc2ccccc2OC)nc(O)cc1=O	10%	7%	-5%	15	6%
O=C1CC(c2ccccc2)Cc2nc(N3CCc4ccccc4C3)ncc21 (stereo not given)	-7%	-2%	?	8	?
SMILES	HT1080-NT tox	HT1080 IDH1KD tx	DT40 TDP1 no CPT	IL-1B inflam inh	TDP1 cell CPT
CCOc1ccc(S(=O)(=O)/N=C(/c2ccccc2)N(C)C)cc1	12%	8%	-6%	10	?
CCCn1nc(C(=O)NNC(=O)c2cccc(C)c2)c2ccccc2c1=O	-9%	-13%	-27%	10	-1%
CCCCN(CCCNC(=O)C1CCN(C(=O)c2cc3sccc3n2C)CC1)Cc1ccccc1	18µM*	?	?	?	?
Cn1c(=O)c2c(nc(Oc3ccccc3Cl)n2Cc2ccc(C#N)cc2)n(C)c1=O	.	.	4%	.	-1%
CCOC(=O)c1c(-c2ccccc2)csc1NC(=O)c1cc(-c2cccc(OC)c2)on1	.	.	9%	.	?
Cc1ccc(-c2c[n+](CC(=O)Nc3ccc(C)cc3C)c3n2CCC3)cc1	-11%	-16%	15µM*	-73*	?
COc1ccc(-c2csc(CCN3N=C(C)CC3=O)n2)cc1	-12%	0%	?	-53*	?
O=C(CSc1nc2cc(S(=O)(=O)N3CCOCC3)ccc2o1)Nc1c(F)cccc1F	-2%	-3%	21µM*	0	21µM*
CC(=O)Nc1ccc(NC(=O)CSc2cn(CC(=O)N(C(C)C)C(C)C)c3ccccc23)cc1	.	.	?	.	-29%
COC1=C(C)C(O)=C(C(=O)/C=C/c2ccccc2)C(=O)C1(C)C	-9%	-1%	?	?	?
CC(=O)N1CCN(C(=O)c2ccc(-c3ccccc3Cl)o2)CC1	0%	-2%	-18%	3	0%
O=C(O)c1cccc(N2C(=O)/C(=C/c3ccc(SCc4ccc(Cl)cc4)o3)SC2=S)c1	-15%	?	?	93	21µM*
O=C(CNc1cc(S(=O)(=O)N2CCOCC2)ccc1N1CCCC1)Nc1ccc(Cl)cc1	0%	-3%	18µM*	-19	18µM*
CCNC(=S)Nc1ccc2c(c1)c(=O)n(C)n2-c1ccc(C(C)(C)C)cc1	-27%	?	?	7	26µM*
Cc1cc(Br)ccc1NC(=O)CN(C)C(=O)C1CCN(c2ncnc3sc(C)c(C)c23)CC1	?	?	21µM*	-56*	?
Cc1ccccc1-n1c(C)nnc1SCC(=O)N1CCc2ccccc2C1	1%	0%	?	1	0%
CCCC(=O)NC(c1cccc([N+](=O)[O-])c1)c1ccc2cccnc2c1O (stereo not given)	?	?	2.9µM*	58	12µM*
Cc1ccc2c(c1)c(N=NC(N)=S)c(O)n2Cc1ccccc1	1%	2%	3.3µM*	22	4.1µM*

Screening results deposited in PubChem BioAssay by National Center for Advancing Translational Sciences (NCATS).
